# Bioassay records deposited in PubChem BioAssay by National Center for Advancing Translational Sciences (NCATS).
# Rows were chosen to be rich in hits. Some 7.9% of all compounds tested hit in one or more screens of this group.
# HT1080-NT tox: kills 2HG-producing HT-1080-NT fibrosarcoma cells. 360,000 compounds, 1.6% hits. HT-1080-NT fibrosarcoma viability, CellTiter-Glo ATP luminescence, 48 h. Potency, µM (titrated, usually from 46.1 µM), inactives show at the top dose activity, negative = less viability, actives largely listed as cytotoxic;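 note: NT is the 2HG producing partner of a matched IDH1 knockdown line; 0% = DMSO-treated cells and -100% = media-only wells without cells; nearly all actives have a fitted effect of over 55% in size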
#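 A 48-hour cytotoxicity screen used HT-1080-NT cells plated 2 hours before compound delivery. ATP-based CellTiter-Glo luminescence measured viability, normalized to DMSO and no-cell controls.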
# KB-V1 cytotox: kills drug-selected multidrug resistant KB-V1 cells | KB-V1 MDR cells viability, CellTiter-Glo, 72 h | Potency, µM (top dose mostly 46.1 µM), hits mostly cytotoxic | 400,000 compounds, 3.4% hits; note: % is set by controls: 0 for no effect and ±100 for the full control effect; nearly all actives have a fitted effect of over 60% in size
#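 Readout: CellTiter-Glo luminescence, 10 min after addition. Cells: KB-V1 MDR subline, 72 h at 37 degrees C with compound. Analysis: corrected, normalized data fitted to concentration-effect curves.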
# SW480 rereplic: DNA re-replication induction in SW480 cells; SW480 DNA re-replication, Hoechst DNA content imaging, 48 h; Potency, µM (top dose mostly 46.1 µM), for inactives: at the highest dose re-replication activation, actives largely listed as activators; 340,000 compounds, 1.8% hits; AID 624297; note: % of control where 0% means no effect; nearly all actives have a fitted effect of over 55% in size
#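 DNA re-replication was detected as more nuclei of elevated Hoechst intensity after 48 hr exposure to compound (23 nL pinned per well of 250 cells).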
# MCF10A rerep: inducers of DNA re-replication in MCF 10A breast cells. AID 624296. 350,000 compounds, 2.9% hits. Potency, µM (titrated, usually from 46.1 µM), for inactives: top-dose activity, positive = re-replication, usual class: activators. MCF 10A DNA re-replication, Hoechst nuclear intensity, 48 h; note: % of control where 0% means no effect; nearly all actives have a fitted effect of over 50% in size
# HT1080 IDH1KD tx: HT-1080 IDH1 knockdown cell toxicity (counter line) | Potency, µM (highest dose often 46.1 µM), without a hit: at the highest dose activity, negative = toxicity, actives largely listed as cytotoxic | 360,000 compounds, 2% hits | HT-1080 IDH1 knockdown viability, ATP luminescence, 48 h;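 note: 0% = DMSO wells and -100% = cell-free medium wells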
#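 IDH1KD HT-1080 cells, 750/well, RPMI + 5% FBS; compound pinned after 2 h settling; 48 h, 37 °C; CellTiter-Glo luminescence; % activity normalised to DMSO and no-cell wells; curves fitted, classed by r2 and efficacy.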
# KB-3-1 cytotox: KB-3-1 parental cell cytotoxicity | Potency, µM (series often up to 46.1 µM), most hits filed as cytotoxic | 400,000 compounds, 1.4% hits | KB-3-1 viability, CellTiter-Glo ATP luminescence, 72 h; note: % is set by controls: 0 for no effect and ±100 for the full control effect; nearly all actives have a fitted effect of over 60% in size
#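 Here the drug-naive KB-3-1 line serves as comparator for MDR sub-line selectivity; cells received compound titrations, 72 h at 37 °C, then CellTiter-Glo readout.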
# The depositor's hits bear a star; i = inactive; ? = inconclusive; / = not tested or not shown; [ ] = another dose, or the depositor's remark. Calls come from the whole dose curve; as a rule, active = well fitted curve in the direction sought with a large enough effect; inconclusive = small, poorly fitted or top-dose-only effect, or another doubt; inactive = no such curve, though single readings can be large; an effect the other way counts as inactive or inconclusive. Potency is the fitted concentration of half-maximal effect.
SMILES,HT1080-NT tox,KB-V1 cytotox,SW480 rereplic,MCF10A rerep,HT1080 IDH1KD tx,KB-3-1 cytotox
CC(C)(C)c1ccc(CSc2ccc(S(=O)(=O)N3CCOCC3)cn2)cc1,-26%,i,6%,?,-14%,i
COc1ccc(C2=CC(c3c(C)nn(-c4ccccc4)c3Cl)n3nnnc3N2)cc1OC (configuration not stated),?,21µM*,?,?,?,16µM*
Cc1cccc(C)c1NC(=O)C1(C)CSCC(=O)N1C1CCN(Cc2ccccc2)CC1 (configuration not stated),9%,?,/,/,22%,i
N#CC(CCc1ccccc1[N+](=O)[O-])(CCc1ccccc1[N+](=O)[O-])C(N)=O,-1%,i,5%,1%,-8%,i
COc1ccc(NC(=O)Cn2cnc3ccc(S(=O)(=O)N4CCC(C)CC4)cc3c2=O)cc1OC,/,i,/,/,/,i
CC(C)N(C)c1ncnc2c1ncn2[C@H]1CN(C2CCCC2)C[C@@H](CO)O1,0%,i,/,/,18%,i
CC1(C(=O)NCc2cccnc2)CCN1C(=O)c1cccc(F)c1 (configuration not stated),5%,i,/,/,?,i
CCNc1ccc(C(=O)OCC)cc1NC(=O)c1cccc(N(C)C)c1,1.8µM*,?,2%,-5%,?,?
CN(CC(=O)Nc1ccc(C#N)cc1)Cc1ccc(Cl)cc1,?,?,-4%,?,?,i
Cc1cccc(S(=O)(=O)C(C#N)c2nc3ccccc3nc2N2CC(C)OC(C)C2)c1 (configuration not stated),-27%,?,-6%,0%,-1%[9.24 µM],?
Cc1cc2c(cc1C)N(C(=O)CSC1=NCCS1)C(C)(C)c1ssc(=S)c1-2,-28%,16µM*,10%,4%,?,i
COC(=O)NC(NC(=S)Nc1ccc([N+](=O)[O-])cc1)C(Cl)(Cl)Cl (configuration not stated),-10%,21µM*,16%,23%,-6%,?
COc1ccc(S(=O)(=O)NCc2cccnc2)cc1Br,0%,i,2%,-1%,16µM*,i
Cc1cc(NC(=O)CSc2nc(C(C)C)nc3ccccc23)no1,?,?,?,26µM*,16µM*,?
COc1ccc(CNC(=O)c2cc3c(=O)n4cccc(C)c4nc3n(CC3CCCO3)c2=N)cc1 (configuration not stated),-15%,i,4.1µM*,8.2µM*,-10%,i
Cc1ccc(N=Cc2cc(Cl)cc(Cl)c2O)nc1,0%,i,18µM*,?,-14%,i
Cc1cc(NC(=O)Cn2c(=O)oc3cc(S(=O)(=O)N4CCCC4)ccc32)ccc1Br,/,i,/,/,/,i
Cc1ccc(OCCC(=O)NNC(=O)c2ccccc2F)cc1,15%,i,-4%,0%,12%,?
CC(C)c1ccc(CC(=O)N2CCC2(C)C(=O)Nc2ccc3c(c2)OCCO3)cc1 (configuration not stated),-20%,16µM*,/,/,-27%,i
COc1cc([C@H]2c3[nH]c4ccccc4c3C[C@H]3C(=O)N4[C@@H](c5cc(OC)c(OC)c(OC)c5)c5[nH]c6ccccc6c5C[C@H]4C(=O)N23)cc(OC)c1OC,12µM*,i,?,?,15µM*,i
CCN1CCN(c2ccc(S(=O)(=O)N3CCCCC3)cc2NC(=O)COc2ccc(F)cc2Cl)CC1,21µM*,i,26%,8%,18µM*,?
CCc1ccc(N=C2NC(=O)/C(=C/c3ccc(OCC(=O)O)c(OC)c3)S2)cc1,3%,i,-3%,-3%,11%,i
CCOC(=O)NC(NC(=S)Nc1ccc(OC)cc1)C(Cl)(Cl)Cl (configuration not stated),1%,i,24%,-3%,-4%,i
O=C(Nc1ncccc1O)c1ccc2c(c1)OCO2,-33%,i,-114%,2%,-20%,?
CCOC(=O)Cc1ccc(Nc2nc3cc(-c4ccccc4C)sc3c(=O)n2C)cc1,?,i,/,/,?,i
SMILES,HT1080-NT tox,KB-V1 cytotox,SW480 rereplic,MCF10A rerep,HT1080 IDH1KD tx,KB-3-1 cytotox
Nc1nc(N2CCN(C(=O)c3ccco3)CC2)nc2ccccc12,20%,i,-1%,3%,9%,i
COc1cc(C(=O)NCCc2ccc(F)cc2)ccc1OCC(=O)N1CCOCC1,6%,i,-91%,?,10%,i
COc1ccc(C2=C(Nc3ccc(Br)c(C)c3)c3ccccc3C2=O)cc1,/,?,/,/,/,i
CC(/C=C/C=C/c1ccccc1)=N/NC(=O)c1ccc2c(c1)OCCO2,-4%,i,-4%,-5%,6%,i
CCC(C)NC(=O)c1sc2nc(C)c(C(=O)Nc3ccc(C)cc3C)c(-c3ccccc3Cl)c2c1N (configuration not stated),/,i,/,/,/,i
N#Cc1c(NC(=O)CSc2nc3ccccc3s2)sc2c1CCCC2,-1%,16µM*,-11%,?,-2%,i
Nc1ccc2nn(-c3ccc(F)cc3)nc2c1,2%,i,?,18µM*,3%,i
COc1ccc(OC)c(NC(=O)C2CC(=O)N(Cc3ccco3)C2)c1 (configuration not stated),5%,i,-2%,-1%,1%,i
Cc1c(Cl)cccc1NC(=O)CSc1nc(=O)n(Cc2cccnc2)c2c1CCC2,/,i,/,/,/,i
COc1ccc(CCNC(=O)C2CCC(=O)N(CC3CCCCC3)C2)cc1 (configuration not stated),-7%,/,9%,?,-2%,/
COc1ccc(NC(=O)Cc2ccsc2)cc1S(=O)(=O)N1CCCCC1,8%,21µM*,0%,-3%,6%,i
Cc1cn2c(=O)cc(COc3cccc(NC(=O)c4ccccc4Cl)c3)nc2s1,/,i,/,/,/,i
CC1(C(=O)O)CCC(C(=O)NNC(=O)c2ccccc2O)C1(C)C (configuration not stated),2%,i,?,-5%,1%,i
